Laboratory results taken from ChEMBL document CHEMBL1961873, “Compounds: GSK PKIS; Assays: Nanosyn kinase panel” (2012).

Columns and labels:
[1] = target: Tyrosine-protein kinase receptor UFO (Homo sapiens) (UniProt P30530); details: at 1 µM
[2] = target: Tyrosine-protein kinase Blk (Homo sapiens) (UniProt P51451); details: at 0.1 µM
[3] = target: Tyrosine-protein kinase Blk (Homo sapiens) (UniProt P51451); details: at 1 µM
[4] = target: T1, Cytoplasmic tyrosine-protein kinase BMX (Homo sapiens) (UniProt P51813); details: at 0.1 µM
T1 sequence (whole entry): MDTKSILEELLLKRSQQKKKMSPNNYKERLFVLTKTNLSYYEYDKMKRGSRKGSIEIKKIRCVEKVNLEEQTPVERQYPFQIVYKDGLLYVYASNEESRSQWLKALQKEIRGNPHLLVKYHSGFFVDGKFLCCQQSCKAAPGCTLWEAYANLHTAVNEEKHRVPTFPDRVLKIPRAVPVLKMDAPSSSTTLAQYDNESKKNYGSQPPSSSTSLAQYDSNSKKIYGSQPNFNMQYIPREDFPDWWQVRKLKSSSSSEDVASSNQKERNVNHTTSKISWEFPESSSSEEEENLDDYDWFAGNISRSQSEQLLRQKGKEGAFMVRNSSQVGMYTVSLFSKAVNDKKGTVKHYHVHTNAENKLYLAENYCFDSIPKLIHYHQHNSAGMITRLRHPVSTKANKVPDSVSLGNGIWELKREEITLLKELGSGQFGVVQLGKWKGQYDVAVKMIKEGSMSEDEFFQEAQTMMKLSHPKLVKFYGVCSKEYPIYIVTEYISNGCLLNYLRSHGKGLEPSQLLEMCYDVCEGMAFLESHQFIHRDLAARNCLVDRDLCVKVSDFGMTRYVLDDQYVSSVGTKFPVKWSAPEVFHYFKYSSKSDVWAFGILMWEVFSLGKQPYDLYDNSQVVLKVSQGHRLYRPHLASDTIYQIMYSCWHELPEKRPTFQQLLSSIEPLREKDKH

[5] = target: T1, Cytoplasmic tyrosine-protein kinase BMX (Homo sapiens); details: at 1 µM
[6] = target: Protein-tyrosine kinase 6 (Homo sapiens) (UniProt Q13882); details: at 0.1 µM
Chain of Protein-tyrosine kinase 6 (Homo sapiens) (Q13882 whole entry, looked up): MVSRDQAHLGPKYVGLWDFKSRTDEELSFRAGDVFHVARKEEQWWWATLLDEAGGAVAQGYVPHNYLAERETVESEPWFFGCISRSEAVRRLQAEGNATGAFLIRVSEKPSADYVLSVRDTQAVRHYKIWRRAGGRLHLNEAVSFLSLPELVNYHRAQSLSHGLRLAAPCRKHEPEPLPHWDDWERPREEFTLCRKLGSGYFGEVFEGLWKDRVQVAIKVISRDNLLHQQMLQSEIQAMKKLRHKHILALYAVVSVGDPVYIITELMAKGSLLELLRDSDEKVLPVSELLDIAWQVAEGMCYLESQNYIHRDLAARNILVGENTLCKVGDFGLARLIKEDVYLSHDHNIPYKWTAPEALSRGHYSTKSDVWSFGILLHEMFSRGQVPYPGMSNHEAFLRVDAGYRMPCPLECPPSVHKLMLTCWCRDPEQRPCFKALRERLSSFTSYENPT

[7] = target: Protein-tyrosine kinase 6 (Homo sapiens) (UniProt Q13882); details: at 1 µM
[8] = target: Tyrosine-protein kinase BTK (Homo sapiens) (UniProt Q06187); details: at 0.1 µM
Chain of Tyrosine-protein kinase BTK (Homo sapiens) (Q06187 whole entry): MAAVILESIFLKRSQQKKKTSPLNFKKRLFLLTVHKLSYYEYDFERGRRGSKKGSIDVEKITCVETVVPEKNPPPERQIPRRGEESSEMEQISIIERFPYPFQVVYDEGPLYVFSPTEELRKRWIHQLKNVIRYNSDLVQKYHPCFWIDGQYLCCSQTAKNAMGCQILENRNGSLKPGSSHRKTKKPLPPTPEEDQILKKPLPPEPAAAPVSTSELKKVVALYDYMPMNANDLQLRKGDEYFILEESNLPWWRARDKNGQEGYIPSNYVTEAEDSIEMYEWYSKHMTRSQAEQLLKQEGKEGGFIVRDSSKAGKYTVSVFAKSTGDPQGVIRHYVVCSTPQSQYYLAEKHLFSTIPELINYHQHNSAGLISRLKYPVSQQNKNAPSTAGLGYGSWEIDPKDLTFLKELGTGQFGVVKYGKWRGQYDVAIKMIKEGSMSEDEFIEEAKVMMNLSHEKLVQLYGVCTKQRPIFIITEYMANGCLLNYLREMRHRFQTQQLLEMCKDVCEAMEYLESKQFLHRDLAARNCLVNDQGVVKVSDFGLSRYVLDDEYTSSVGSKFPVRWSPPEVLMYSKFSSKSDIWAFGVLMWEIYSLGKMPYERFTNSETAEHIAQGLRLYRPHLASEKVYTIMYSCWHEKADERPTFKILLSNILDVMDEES

[9] = target: Tyrosine-protein kinase BTK (Homo sapiens) (UniProt Q06187); details: at 1 µM
[10] = target: Tyrosine-protein kinase CSK (Homo sapiens) (UniProt P41240); details: at 0.1 µM
[11] = target: Tyrosine-protein kinase CSK (Homo sapiens) (UniProt P41240); details: at 1 µM
[12] = target: T2, Discoidin domain-containing receptor 2 (Homo sapiens) (UniProt Q16832); details: at 0.1 µM
T2 sequence (whole entry): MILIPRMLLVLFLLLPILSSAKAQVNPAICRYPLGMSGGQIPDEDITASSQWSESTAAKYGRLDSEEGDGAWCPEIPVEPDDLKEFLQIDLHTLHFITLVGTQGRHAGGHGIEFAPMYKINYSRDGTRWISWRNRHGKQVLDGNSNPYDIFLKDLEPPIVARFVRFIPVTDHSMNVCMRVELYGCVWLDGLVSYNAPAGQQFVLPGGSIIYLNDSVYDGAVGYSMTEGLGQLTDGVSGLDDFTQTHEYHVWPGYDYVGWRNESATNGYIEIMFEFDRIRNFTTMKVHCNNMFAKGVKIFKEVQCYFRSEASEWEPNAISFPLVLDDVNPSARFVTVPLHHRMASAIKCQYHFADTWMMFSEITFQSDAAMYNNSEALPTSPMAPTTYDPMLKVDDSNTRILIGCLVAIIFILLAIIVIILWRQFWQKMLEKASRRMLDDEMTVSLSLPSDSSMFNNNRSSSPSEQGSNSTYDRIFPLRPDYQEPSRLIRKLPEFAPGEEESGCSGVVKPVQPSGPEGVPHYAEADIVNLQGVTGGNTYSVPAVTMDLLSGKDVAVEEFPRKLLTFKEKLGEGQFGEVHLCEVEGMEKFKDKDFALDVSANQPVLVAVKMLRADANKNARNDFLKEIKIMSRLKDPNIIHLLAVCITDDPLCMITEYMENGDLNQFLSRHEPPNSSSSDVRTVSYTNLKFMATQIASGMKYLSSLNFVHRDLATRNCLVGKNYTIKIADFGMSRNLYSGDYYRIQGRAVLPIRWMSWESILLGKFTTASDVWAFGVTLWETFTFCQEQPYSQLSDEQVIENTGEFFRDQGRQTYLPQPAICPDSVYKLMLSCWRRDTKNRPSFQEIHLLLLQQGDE

[13] = target: T2, Discoidin domain-containing receptor 2 (Homo sapiens); details: at 1 µM
[14] = target: Epidermal growth factor receptor (Homo sapiens) (UniProt P00533); details: at 0.1 µM
Chain of Epidermal growth factor receptor (Homo sapiens) (P00533 whole entry): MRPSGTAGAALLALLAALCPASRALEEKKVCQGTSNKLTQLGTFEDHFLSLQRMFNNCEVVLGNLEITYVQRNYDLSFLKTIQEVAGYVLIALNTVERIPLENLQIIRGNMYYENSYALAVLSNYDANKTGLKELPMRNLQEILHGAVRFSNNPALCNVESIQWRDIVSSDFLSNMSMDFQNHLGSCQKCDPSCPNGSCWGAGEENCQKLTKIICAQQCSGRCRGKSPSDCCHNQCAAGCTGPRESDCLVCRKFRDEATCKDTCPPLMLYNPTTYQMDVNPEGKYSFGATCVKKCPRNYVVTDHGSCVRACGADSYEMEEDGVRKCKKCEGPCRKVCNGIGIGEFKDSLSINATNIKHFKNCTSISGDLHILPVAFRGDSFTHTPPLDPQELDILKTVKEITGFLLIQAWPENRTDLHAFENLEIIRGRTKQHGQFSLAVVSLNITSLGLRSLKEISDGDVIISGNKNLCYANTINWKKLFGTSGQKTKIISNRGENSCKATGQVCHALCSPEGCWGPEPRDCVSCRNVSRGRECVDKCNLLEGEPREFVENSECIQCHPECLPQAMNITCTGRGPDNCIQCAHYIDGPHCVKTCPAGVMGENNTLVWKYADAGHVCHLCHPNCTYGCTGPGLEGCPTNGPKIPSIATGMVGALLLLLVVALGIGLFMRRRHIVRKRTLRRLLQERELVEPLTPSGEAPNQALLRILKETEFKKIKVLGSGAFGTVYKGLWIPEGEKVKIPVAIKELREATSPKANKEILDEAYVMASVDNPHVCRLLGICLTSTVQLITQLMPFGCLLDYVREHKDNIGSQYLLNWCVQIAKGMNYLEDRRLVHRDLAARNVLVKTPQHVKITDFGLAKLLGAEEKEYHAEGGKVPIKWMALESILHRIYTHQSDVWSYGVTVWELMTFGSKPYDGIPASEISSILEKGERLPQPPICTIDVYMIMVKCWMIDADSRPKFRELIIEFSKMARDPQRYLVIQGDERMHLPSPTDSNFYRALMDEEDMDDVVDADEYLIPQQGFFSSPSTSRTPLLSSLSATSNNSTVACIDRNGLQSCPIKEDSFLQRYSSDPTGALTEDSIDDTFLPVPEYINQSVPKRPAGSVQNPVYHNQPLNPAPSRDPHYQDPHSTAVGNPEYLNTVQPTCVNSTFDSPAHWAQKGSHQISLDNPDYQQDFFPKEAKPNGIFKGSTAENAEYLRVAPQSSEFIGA

[15] = target: Epidermal growth factor receptor (Homo sapiens) (UniProt P00533); details: at 1 µM
[16] = tested on: Epidermal growth factor receptor (Homo sapiens), P00533 [L858R]; details: at 0.1 µM
[17] = tested on: Epidermal growth factor receptor (Homo sapiens), P00533 [L858R]; details: at 1 µM
[18] = tested on: Epidermal growth factor receptor (Homo sapiens), P00533 [L861Q]; details: at 0.1 µM
Chain of Epidermal growth factor receptor (Homo sapiens), P00533 [L861Q] (P00533 whole entry L861Q): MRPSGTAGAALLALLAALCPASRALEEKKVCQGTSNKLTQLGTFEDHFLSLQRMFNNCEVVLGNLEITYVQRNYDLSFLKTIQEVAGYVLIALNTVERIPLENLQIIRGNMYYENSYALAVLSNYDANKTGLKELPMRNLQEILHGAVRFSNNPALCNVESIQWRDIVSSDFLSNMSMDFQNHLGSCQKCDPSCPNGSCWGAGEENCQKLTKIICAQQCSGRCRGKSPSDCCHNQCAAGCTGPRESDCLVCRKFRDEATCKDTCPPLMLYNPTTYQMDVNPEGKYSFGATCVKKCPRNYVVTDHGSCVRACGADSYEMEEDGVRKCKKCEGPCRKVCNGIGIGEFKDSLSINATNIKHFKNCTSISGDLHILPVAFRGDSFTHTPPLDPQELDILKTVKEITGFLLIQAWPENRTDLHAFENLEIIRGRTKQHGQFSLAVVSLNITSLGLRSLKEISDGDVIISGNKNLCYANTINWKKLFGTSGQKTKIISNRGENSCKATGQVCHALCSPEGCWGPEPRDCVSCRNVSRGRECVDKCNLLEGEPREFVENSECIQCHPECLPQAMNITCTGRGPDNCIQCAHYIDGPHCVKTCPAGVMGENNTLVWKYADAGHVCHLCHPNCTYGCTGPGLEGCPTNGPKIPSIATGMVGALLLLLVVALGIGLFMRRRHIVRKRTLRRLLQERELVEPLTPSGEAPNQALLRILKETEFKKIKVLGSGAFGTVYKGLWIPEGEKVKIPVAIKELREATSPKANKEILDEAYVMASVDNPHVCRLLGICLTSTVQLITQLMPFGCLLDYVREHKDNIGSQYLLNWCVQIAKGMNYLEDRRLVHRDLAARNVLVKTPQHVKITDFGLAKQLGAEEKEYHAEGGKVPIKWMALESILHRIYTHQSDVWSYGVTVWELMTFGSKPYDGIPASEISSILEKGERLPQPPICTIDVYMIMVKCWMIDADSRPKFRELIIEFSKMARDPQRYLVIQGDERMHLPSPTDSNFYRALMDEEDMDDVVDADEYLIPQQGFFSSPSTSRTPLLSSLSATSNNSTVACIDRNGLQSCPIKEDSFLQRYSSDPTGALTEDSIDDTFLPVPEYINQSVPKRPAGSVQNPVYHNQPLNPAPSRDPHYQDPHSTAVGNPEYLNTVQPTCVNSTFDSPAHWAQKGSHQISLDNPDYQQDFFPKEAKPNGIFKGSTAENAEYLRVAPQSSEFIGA

[19] = tested on: Epidermal growth factor receptor (Homo sapiens), P00533 [L861Q]; details: at 1 µM
[20] = tested on: Epidermal growth factor receptor (Homo sapiens), P00533 [T790M]; details: at 0.1 µM

Chain of Tyrosine-protein kinase receptor UFO (Homo sapiens) (P30530 whole entry): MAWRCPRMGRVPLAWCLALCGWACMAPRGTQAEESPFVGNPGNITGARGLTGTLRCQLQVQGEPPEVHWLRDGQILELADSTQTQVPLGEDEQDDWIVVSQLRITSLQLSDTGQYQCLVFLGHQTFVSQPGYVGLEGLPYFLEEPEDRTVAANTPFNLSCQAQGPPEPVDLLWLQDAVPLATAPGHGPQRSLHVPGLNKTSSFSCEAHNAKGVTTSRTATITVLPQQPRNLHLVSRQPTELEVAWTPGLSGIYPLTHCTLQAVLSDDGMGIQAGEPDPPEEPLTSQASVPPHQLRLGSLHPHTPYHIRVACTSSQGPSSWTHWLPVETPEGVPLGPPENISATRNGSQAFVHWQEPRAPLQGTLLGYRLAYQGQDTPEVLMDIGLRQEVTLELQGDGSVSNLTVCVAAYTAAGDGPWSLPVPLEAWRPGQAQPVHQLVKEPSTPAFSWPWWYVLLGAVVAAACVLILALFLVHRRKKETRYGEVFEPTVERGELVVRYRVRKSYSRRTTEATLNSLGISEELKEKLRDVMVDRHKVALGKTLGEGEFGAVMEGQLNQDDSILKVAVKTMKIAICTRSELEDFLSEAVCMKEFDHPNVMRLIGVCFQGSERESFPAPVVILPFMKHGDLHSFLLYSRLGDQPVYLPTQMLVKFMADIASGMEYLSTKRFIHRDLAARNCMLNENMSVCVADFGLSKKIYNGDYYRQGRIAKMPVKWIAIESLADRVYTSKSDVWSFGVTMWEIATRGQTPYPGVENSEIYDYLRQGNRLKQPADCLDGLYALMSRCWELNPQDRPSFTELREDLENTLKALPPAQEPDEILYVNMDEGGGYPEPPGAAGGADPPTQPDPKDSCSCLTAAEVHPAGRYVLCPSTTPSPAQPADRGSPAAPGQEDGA
Chain of Tyrosine-protein kinase Blk (Homo sapiens) (P51451 2-505 limits assumed): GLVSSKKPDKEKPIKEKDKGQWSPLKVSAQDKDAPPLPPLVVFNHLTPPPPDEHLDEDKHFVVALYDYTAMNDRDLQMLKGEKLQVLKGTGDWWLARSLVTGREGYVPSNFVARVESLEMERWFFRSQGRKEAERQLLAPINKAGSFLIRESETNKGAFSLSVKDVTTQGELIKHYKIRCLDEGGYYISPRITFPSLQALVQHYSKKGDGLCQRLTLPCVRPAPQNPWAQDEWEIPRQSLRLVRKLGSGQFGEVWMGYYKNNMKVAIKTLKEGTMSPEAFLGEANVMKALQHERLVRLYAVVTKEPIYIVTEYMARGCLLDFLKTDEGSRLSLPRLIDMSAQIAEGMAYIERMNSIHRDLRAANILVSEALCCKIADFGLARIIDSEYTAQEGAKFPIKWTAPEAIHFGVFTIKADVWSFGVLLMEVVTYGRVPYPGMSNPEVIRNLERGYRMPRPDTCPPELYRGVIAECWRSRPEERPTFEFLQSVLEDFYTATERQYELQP

SMILES | inhibition [1] [%] | inhibition [2] [%] | inhibition [3] [%] | inhibition [4] [%] | inhibition [5] [%] | inhibition [6] [%] | inhibition [7] [%] | inhibition [8] [%] | inhibition [9] [%] | inhibition [10] [%] | inhibition [11] [%] | inhibition [12] [%] | inhibition [13] [%] | inhibition [14] [%] | inhibition [15] [%] | inhibition [16] [%] | inhibition [17] [%] | inhibition [18] [%] | inhibition [19] [%] | inhibition [20] [%]
CN(c1ccc(NC(=O)Nc2ccc(OC(F)(F)F)cc2)cc1)c1ccnc(Nc2cccc(S(N)(=O)=O)c2)n1 | 16.2 | 29.4 | 86.3 | 5.28 | 26.1 | 16.1 | 77.1 | 0.33 | 5.19 | 3.6 | 29.4 | 53.2 | 88.6 | -0.6 | 3.21 | 1.4 | 3.36 | 1.14 | 5.92 | 1.81
Oc1cccc(-c2nc(-c3ccccc3)[nH]c2-c2ccncc2)c1 | -0.19 | 2.99 | 8.82 | 7.29 | 8.97 | 13 | 55.4 | 2.03 | 2.36 | 6.74 | 16.5 | 2.82 | 10.9 | 2.76 | 4.4 | 6.31 | 19.7 | 4.74 | 8.26 | 1.84
Nc1ccc(C#Cc2cncnc2Nc2ccc(OCc3cccc(F)c3)c(Cl)c2)cc1 | -3.04 | 2.28 | 3.41 | 4.02 | 2.63 | 0.17 | 4.63 | -0.24 | 1.11 | -1.23 | 4.88 | 1.32 | 0.65 | 45.5 | 82.8 | 5.98 | 35.2 | 23.1 | 37.2 | 2.51
CN(C)CCCn1c(-c2nonc2N)nc2cnccc21 | -8.31 | 1.44 | 3.44 | 3.45 | 3.08 | 0.2 | 3.36 | 0.72 | 0.12 | 1.79 | 1.67 | 1.29 | 1.57 | 9.72 | 10.6 | 3.98 | 0.96 | 3.25 | 1.62 | 2.09
ON=C1CCc2cc(-c3nc(C4CCNCC4)[nH]c3-c3ccncc3)ccc21 | 2.54 | 0.32 | 2.67 | 1.43 | -1.75 | -0.84 | -2.02 | -1.11 | 3.08 | -4.87 | -6.96 | -0.82 | -2.38 | 0.23 | 2.59 | -0.65 | -1.1 | 0.26 | -2.11 | -0.91
Cc1ccc(Nc2ccnc(Nc3cccc(C(N)=O)c3)n2)cc1O | 0.42 | 11.8 | 71.2 | 14.1 | 56.7 | 48.9 | 91.5 | 3.4 | 29.1 | 10.8 | 35.4 | 5.32 | 30 | -1.74 | 11.7 | 5.83 | 32 | 4.18 | 13 | 3.21
NS(=O)(=O)c1cccc(-c2cc3ccncc3cc2OCc2ccccc2)c1 | -7.14 | 2.09 | 6.09 | -0.13 | 4.21 | 4.43 | 4.64 | -0.27 | 0.84 | 5.62 | 4.74 | 1.4 | 6.85 | -0.75 | 3.23 | 4.24 | 6.99 | 4.79 | 3.2 | 2.32
Cc1ccc(C(=O)NC2CC2)cc1-c1ccc2[nH]ncc2c1 | 6.55 | -1.8 | -1.6 | -2.64 | -6.39 | -2.14 | -3.93 | 0.06 | -1.33 |  |  | -0.85 | -0.74 | -1.17 | 1.98 | -1.88 | -2.39 | -0.66 | -1.04 | -2
Cc1cc(Cl)cc2c1NC(=O)C2=NNc1ccc(S(N)(=O)=O)cc1 | -2.47 | 1.98 | 1.63 | 3.4 | 2.55 | -0.72 | 1.77 | 2.48 | 0.33 | -0.78 | 3.65 | 5.11 | 4.88 | 0.92 | 1.34 | 0.35 | 4.79 | 1.56 | 4.09 | 1.21
NS(=O)(=O)c1cccc(Nc2cc(-c3ccc(F)cc3)n[nH]2)c1 | -3.83 | 2.05 | 6.41 | -2.37 | 4.82 | 1.68 | 3.52 | 0.73 | 0.11 | 4.6 | 6.86 | 0.4 | 2.6 | -0.56 | 3.41 | 1.69 | 6.63 | 2.18 | 5.8 | 2.62
CS(=O)(=O)CCNCc1nc(-c2ccc3ncnc(Nc4ccc(OCc5cccc(C(F)(F)F)c5)cc4)c3c2)cs1 | -2.54 | 1.22 | 4.48 | 3.48 | 5.73 | -0.74 | 1.75 | 0.43 | 1.66 | 3.59 | 2.7 | 5.44 | 5.59 | 14.6 | 64 | 8.86 | 43.9 | 11.5 | 34.8 | -1.75
COc1cccc(-n2ncc3c(N/N=C/c4ccc(C)cc4)ncnc32)c1 | -6.6 | 3.17 | 7.15 | 5.21 | 10.6 | 3.4 | 5.43 | -0.28 | 0.44 | 2.91 | 8.35 | 0.39 | 2.37 | 3.01 | 4.71 | 2.45 | 11.7 | 1.42 | 6.09 | 0.91
NS(=O)(=O)c1ccc(NC=C2C(=O)Nc3ccc4ncsc4c32)cc1 | 42.4 | 8.34 | 58.3 | 6.93 | 13.8 | 3.25 | 8.92 | 0.4 | 3.74 | 2.77 | 3.77 | 1.65 | 6.94 | 0.01 | 0.9 | 3.08 | 5.45 | 2.21 | 0.54 | 2.24
COc1cc2ncnc(Nc3ccc(C)c(O)c3)c2cc1OC |  | 7.68 | 49 | 6.28 | 13 | 17.5 | 65.5 | 0.81 | 15.9 | 5.1 | 16.8 | 2.29 | 9.45 | 64.7 | 80.9 | 92.3 | 99.4 | 77.2 | 96.2 | 8.64
Cc1ccc(O)cc1Nc1ccnc2ccc(S(C)(=O)=O)cc12 |  | 42.8 | 91.4 | 76.5 | 93.2 | 95.3 | 103 | 63.8 | 77.3 | 70.3 | 94.2 | 59.8 | 79.7 | 12.7 | 36.6 | 19.7 | 72.1 | 8.5 | 31.9 | 3.11
COc1cc2ncnc(Nc3ccc4c(cnn4Cc4ccccc4)c3)c2cc1OC | -3.18 | 13.9 | 60.8 | 3.73 | 23.4 | 13.1 | 53.2 | 4.09 | 29.1 | 11.1 | 58.2 | 1.74 | 1.78 | 87.2 | 84.7 | 72.5 | 94.4 | 55.8 | 84.8 | 8.65
COc1cc(Nc2nccc(-c3cnn4ncccc34)n2)cc(OC)c1 | 20.7 | 2 | 24.8 | 7.04 | 31.3 | 0.23 | 17.6 | 1.94 | 11.3 | 2.91 | 12.1 | 1.4 | 8.7 | 1.68 | 5.94 | 2.1 | 16.7 | 0.35 | 3.09 | 0.47
COc1cc2ncn(-c3cc(OCc4ccccc4S(C)(=O)=O)c(C#N)s3)c2cc1OC | 43.5 | 16.6 | 72.3 | 1.45 | 33.1 | 4.42 | 9.89 | 1.87 | 11.8 | 7.28 | 4.26 | 2.02 | 8.19 | 3.74 | 11.8 | 9.37 | 45.8 | 3.09 | 8.31 | 3.02
Nc1nccc(-c2c(-c3ccc(F)cc3)ncn2CCCN2CCOCC2)n1 |  | 2.93 | 5.42 | 3.6 | 2.77 | 4.81 | 10.8 | -0.92 | -0.14 | 2.1 | 2.85 | -0.61 | -1.04 | -0.84 | 6.38 | 5.87 | 31.9 | 4.34 | 10.9 | 2.78
O=C(Nc1ccc(Oc2ccc3[nH]c(NC(=O)c4ccco4)nc3c2)cc1)Nc1cc(C(F)(F)F)ccc1F | 60.5 | -3.12 | 1.7 | -2.09 | 1.74 | 1.76 | 3.78 | -3.7 | -3.03 | 2.94 | 35.3 | 60.3 | 80.2 | -1.7 | -1.45 | 0.69 | 0.69 | 0.16 | -2.44 | 0.07
COc1ccc2ncnc(Nc3ccc(OCc4ccccc4)cc3)c2c1 | -5.04 | 2.17 | 6.3 | 2.68 | 2.81 | 0.54 | 9.39 | -0.01 | 1.33 | 2.5 | 8.35 | 1.31 | 2.34 | 62.7 | 76.2 | 12.1 | 46.3 | 23.9 | 39 | -0.31
